Source: PubChem
A selection: hits, their analogues and other compounds. The true share with any hit is near 9%.
IMPase Li cell – cell-permeable IMPase inhibitors with lithium potentiation | CHO-M1 cells, IP1 TR-FRET (IP-One), carbachol + lithium | Potency, µM (series often up to 59.4 µM), inactives show at the highest dose activity, negative = IMPase inhibition, actives largely listed as inhibitors | actives 0.35% (n = 210,000) | AID 1457;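 note: IP1 builds up when IMPase is blocked and the TR-FRET signal falls; plate controls were basal vehicle for no effect and high inhibitor control for full effect; nearly all actives have a fitted effect of over 50% in size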
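CHO-M1, 2000 cells/well, 16–30 h culture; cpd + low Li+, 30 min 37C; lysis with d2-IP1/Eu-anti-IP1 Ab, 10 min RT; TR-FRET 665/620 ratio and 620 channel; AC50 via Hill.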
HPGD inh – inhibitors of human 15-hydroxyprostaglandin dehydrogenase (HPGD); P15428; purified HPGD, NADH fluorescence kinetic, PGE2 substrate; Potency, µM, for inactives: at the highest dose activity change, negative = inhibition, actives largely listed as inhibitors; actives 4.3% (n = 150,000); AID 894; active = well fitted inhibition curve with a large enough effect, not every such curve was filed as active; inconclusive = small, poorly fitted or top-dose-only effect, or another doubt; inactive = no such curve, though single readings can be large or run the other way
Target sequence (P15428 whole entry, looked up): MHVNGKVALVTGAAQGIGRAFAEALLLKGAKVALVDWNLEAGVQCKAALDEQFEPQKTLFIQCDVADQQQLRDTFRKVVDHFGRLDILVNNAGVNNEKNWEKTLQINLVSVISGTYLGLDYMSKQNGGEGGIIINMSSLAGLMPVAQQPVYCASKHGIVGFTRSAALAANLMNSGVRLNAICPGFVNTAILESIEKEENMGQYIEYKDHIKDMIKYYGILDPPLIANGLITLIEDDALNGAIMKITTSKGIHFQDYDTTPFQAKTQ
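NADH formation kinetics: reaction with 30 uM PGE2 and 1 mM NAD+ (final), 20 nM enzyme, Tris-HCl pH 8 with Tween 20, after 15 min compound preincubation at room temperature. Fluorescence change, last versus first of five reads.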
Lamin A splicing – LMNA splicing modulation; HeLa LMNA splicing GFP/RFP minigene ratio, 48 h; Potency, µM (doses to about 46.1 µM), for inactives: at the top dose ratio change, negative = inhibition, hits mostly inhibitors; actives 0.01% (n = 200,000); AID 1487; active = well fitted inhibition curve with a large enough effect in the signal ratio, with a control signal flat, not every such curve was filed as active; inconclusive = small, poorly fitted or top-dose-only effect, or effect the other way, or a change in a side signal; the % refers to the signal ratio
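Read-out is the ratio of GFP to DsRed2 object intensity, acquired by 488 nm laser-scanning cytometry on HeLa lamin A-EGFP minigene reporter cells. Compound incubation 48 hrs at 37 °C in Opti-MEM with 2% FBS; DMSO 0.5% final.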
Luc counter – Kinase-Glo luciferase inhibition (counter-screen); Potency, µM (titrated, usually from 38.3 µM), for the others: at the top dose activity change, negative = inhibition, most hits filed as inhibitors; Q27757; Kinase-Glo luciferase, ATP luminescence, 8 min; actives 0.28% (n = 200,000); AID 1379; note: nearly all actives have a fitted effect of over 60% in size
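Inhibition of Kinase-Glo luciferase light generation was assessed at 10 uM ATP in pH 7.2 imidazole buffer, with luminescence measured after eight minutes at ambient temperature.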
ALDH1A1 inh – inhibitors of human aldehyde dehydrogenase 1A1. AID 1030. Potency, µM (top dose mostly 75.3 µM), inactives show at the top dose activity, negative = inhibition, hits mostly inhibitors. P00352. Purified ALDH1A1, NADH fluorescence, propionaldehyde substrate. actives 7.3% (n = 220,000); active = well fitted inhibition curve with a large enough effect, not every such curve was filed as active; inconclusive = small, poorly fitted or top-dose-only effect, or another doubt; inactive = no such curve, though single readings can be large or run the other way;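 note: plate controls were no enzyme wells and a reference inhibitor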
Target sequence (P00352 whole entry, looked up): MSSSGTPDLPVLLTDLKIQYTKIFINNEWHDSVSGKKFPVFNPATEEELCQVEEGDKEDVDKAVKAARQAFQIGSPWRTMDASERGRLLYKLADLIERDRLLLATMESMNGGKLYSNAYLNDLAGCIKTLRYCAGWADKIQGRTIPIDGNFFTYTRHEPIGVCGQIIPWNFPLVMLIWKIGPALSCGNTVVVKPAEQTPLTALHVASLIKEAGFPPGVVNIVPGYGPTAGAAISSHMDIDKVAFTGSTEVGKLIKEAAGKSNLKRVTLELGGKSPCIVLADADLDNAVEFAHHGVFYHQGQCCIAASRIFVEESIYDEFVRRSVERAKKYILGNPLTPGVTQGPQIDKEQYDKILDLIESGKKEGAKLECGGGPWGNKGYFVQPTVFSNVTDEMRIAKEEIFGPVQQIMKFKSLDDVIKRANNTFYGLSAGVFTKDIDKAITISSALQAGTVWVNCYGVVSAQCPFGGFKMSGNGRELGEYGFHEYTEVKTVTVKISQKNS
Numbers without * were called inactive; ? = inconclusive; / = not tested or not shown; ! = a repeat was not active; [ ] = another dose, or the depositor's remark. Unless noted, calls come from the whole dose curve; as a rule, active = well fitted curve in the direction sought with a large enough effect; inconclusive = small, poorly fitted or top-dose-only effect, or another doubt; inactive = no such curve, though single readings can be large; an effect the other way counts as inactive or inconclusive. Unless noted, % is set by controls: 0 for no effect and ±100 for the full control effect; potency is the fitted concentration of half-maximal effect.

SMILES	IMPase Li cell	HPGD inh	Lamin A splicing	Luc counter	ALDH1A1 inh
COc1cc(/C=C2\SC(=O)NC2=O)ccc1Oc1ccc([N+](=O)[O-])cc1[N+](=O)[O-]	13.6%	/	?	3.5%	?
CCCCCC(=O)Nc1nc(C)c(-c2csc(Nc3ccccc3OC)n2)s1	21.7%[38.3 µM]	?	-1.8%	-2.3%	?
COc1cc(SC#N)ccc1N=Cc1c(C)[nH]n(-c2ccc(Cl)cc2)c1=O	14.4%[38.3 µM]	-20.5%	8.2%	-18.5%	2.51µM*
CN1CCN(c2nc(-c3ccc(Br)cc3)nnc2-c2ccccc2)CC1	14.6%[38.3 µM]	-11.8%	?	-1.8%	22.4µM*
O=C(NNc1ccc(Cl)cc1)c1sccc1Cl	/	/	18.8%[46 µM]	/	8.91µM*
COc1cc(C2NC(=S)NC(c3ccccc3)=C2C(C)=O)cc(Br)c1OCC(N)=O (stereo not given)	1.8%	/	-16.5%[46 µM]	1.3%	14.1µM*
NCCc1cnc[nH]1	-1.2%	-8.4%	0.891µM*!	-7.0%	1.2%
C=CCn1c(SCC(=O)c2ccc(Cl)cc2)nnc1-c1ccc2c(c1)OCO2	13.5%	8.91µM*	?	-2.3%	?
N#CCCN(Cc1cccnc1)C(=O)c1sc2cc(F)ccc2c1Cl	-13.5%	7.08µM*	?	-2.1%	-3.1%
Cc1nn(-c2ccccc2)nc1CNC(=O)c1ncoc1-c1ccccc1	/	/	-2.7%[46 µM]	/	9.1%
Cc1c(Cl)cccc1NC(=S)NNc1ncc(C(F)(F)F)cc1Cl	-3.3%[38.3 µM]	-11.3%	1.4%	2.1%	14.1µM*
CC(C)(C)n1nnnc1SCC(=O)Nc1nn(-c2ccccc2)nc1C(N)=O	-6.3%	/	?	-1.4%	?
CCOCCOC(=O)COc1ccc2c(-c3ccccc3)cc(=O)oc2c1	-7.1%	25.1µM*	-5.6%	-3.8%	17.8µM*
CCOc1ccccc1N1CSC2=C(C#N)C(c3c(OC)ccc4ccccc34)CC(=O)N2C1 (stereo not given)	15.2%[38.3 µM]	7.08µM*	1.7%	0.7%	4.47µM*
CCCCCCSc1nsc(NC(=O)CCC)n1	6.0%	/	/	-2.7%	-3.5%
CSc1nnc2c3ccccc3n(CCc3ccccc3)c2n1	-0.2%[38.3 µM]	-28.2%	?	0.3%	8.91µM*
Cc1ccc(N2CCN(C(=O)c3nn(C)c4c3CS(=O)(=O)c3ccccc3-4)CC2C)cc1 (stereo not given)	/	/	0.9%[46 µM]	/	/
CC1=CC(C)(C)Nc2ccc(OS(=O)(=O)c3ccc(C)cc3)cc21	28.2%[38.3 µM]	?	?	-5.8%	1.12µM*
COc1cc(OC)c2c(=O)c(-c3ccccc3)c(C)oc2c1OC	4.6%	-1.3%	-5.0%	-0.2%	14.1µM*
COc1ccc(C2C(C(=O)N3CCN(c4ccccc4)CC3)c3ccccc3C(=O)N2C)cc1OC (stereo not given)	-1.9%	-7.6%	-6.5%	6.6%	?
CCn1c2ccc(F)cc2c2nnc(NN)nc21	13.4%	-10.7%	-11.8%	1.2%	7.08µM*
CSC(=[SH+])N=N/C(=C1/C=CC=CN1)c1ccccn1.[Cu][Br]	6.1%	?	/	-1.9%[7.66 µM]	0.631µM*
CN1C(=O)CC(Sc2ncccc2C(=O)O)C1=O (stereo not given)	-6.8%[38.3 µM]	-1.2%	-2.8%	1.0%	-5.1%
CC1CC[C@@]2(C(=O)O)CC[C@]3(C)C(=CCC4[C@@]5(C)CCC(O)C(C)(C)C5CC[C@@]43C)C2C1C (stereo not given in full)	7.7%	-1.5%	?	-0.1%	5.8%
COCCCNc1oc(COc2ccc(Cl)cc2Cl)nc1C#N	3.9%[38.3 µM]	28.2µM*	0.1%	-0.2%	0.4%
SMILES	IMPase Li cell	HPGD inh	Lamin A splicing	Luc counter	ALDH1A1 inh
COc1ccc(-c2cc(C(=O)N3CCN(Cc4ccccc4)CC3)no2)cc1OC	22.3%[38.3 µM]	-28.8%	-11.7%	-0.4%	?
CCN(CC)c1ccc(/C=N/NC(=O)c2cccc(S(=O)(=O)Nc3ccccc3OC)c2)c(O)c1	-16.9%	-17.1%	?	1.3%	1.8%
COC(=O)c1cc(Br)c(=O)n(-c2cc(C)on2)c1	10µM*	-16.9%	-9.5%	0.2%	-0.6%
Cc1ccccc1C(=O)/C=C1\NC(=O)CS1	-7.8%[38.3 µM]	15.8µM*	?	-5.0%	25.1µM*
O=C1CCN(c2ccc([N+](=O)[O-])cc2F)CC1	16.5%	/	0.7%[46 µM]	-1.9%	8.91µM*
CCOC(=O)c1ccc(N2C(=O)CC(SCC(N)C(=O)OCC)C2=O)cc1 (stereo not given)	25.2%[38.3 µM]	-7.8%	13.8%	-0.1%	3.55µM*
CCOC(=O)CSc1nnc(SCCN2C(=O)c3ccccc3C2=O)s1	20.6%[38.3 µM]	-8.9%	10.4%	2.5%	28.2µM*
CCc1ccc2c(c1)c1nnc(NN)nc1n2CC	11.8%	?	?	-5.9%	2.82µM*
CCOC(=O)c1sc(NC(=O)COC(=O)CNC(=O)c2ccco2)c(C(=O)OCC)c1C	17.7%	-26.4%	?	2.4%	28.2µM*
Cc1cccc(NC(=O)c2cc(NC(=O)C3CCCCC3C(=O)O)ccc2N2CCCCC2)c1 (stereo not given)	6.3%	0.9%	-5.3%	-2.7%	17.8µM*
O=c1[nH]nc(N/N=C/c2ccccc2OC(F)F)c(=O)[nH]1	/	/	/	/	7.4%
Cc1ccc2[nH]c(=O)c(CN(CCCN3CCOCC3)C(=O)Nc3ccc(Cl)cc3)cc2c1	7.6%	/	?	1.7%	-13.0%
N#CCCS(=O)(=O)c1ccccc1	7.7%	-4.1%	/	-2.8%	-6.2%
CCCCNCc1cccn1-c1ccccc1	6.0%	-9.4%	3.0%	-1.0%	-9.7%
O=C(CCc1ccccc1)NN1C(=O)C2C3C=CC(O3)C2C1=O (stereo not given)	-6.4%	/	/	2.0%	13.9%
Cc1cccc(-n2c(-c3csc(C)c3C)n[nH]c2=S)c1	-0.3%	10µM*	3.8%	-4.2%	-13.2%
COc1ccc(Nc2nc(NN)nc(C)c2[N+](=O)[O-])cc1	9.6%	/	/	0.5%	?
CCOC(=O)C1CCN(c2c(NCc3ccc(C(=O)NCCC(C)C)cc3)c(=O)c2=O)CC1	4.9%[38.3 µM]	3.55µM*	5.7%	-4.6%	-11.6%
CC1CCN(C(=O)CCCOc2cc(=O)n(C)c3ccccc23)CC1	44.2%[38.3 µM]	7.94µM*	-16.3%	-0.7%	?
Cn1c(=O)[nH]c(=O)c2c1nc(Br)n2Cc1ccccc1Cl	-10.9%[38.3 µM]	-20.2%	-7.2%	-3.9%	-15.7%
CCOC(=O)CC1COCCN1Cc1cn(C)nc1-c1ccccc1F (stereo not given)	3.5%	/	/	0.6%	10µM*
CCCCc1noc2c1/C(=N\O)CC(c1ccccc1)C2 (stereo not given)	4.9%	-21.2%	-13.9%	0.5%	-0.9%
O=c1nc2n(c3sc4c(c13)CCCC4)C(CBr)CS2 (stereo not given)	-11.3%[38.3 µM]	?	?	-3.1%	12.6µM*
Oc1c(C(c2ccccc2)N2CCC(O)CC2)sc2nc(-c3ccco3)nn12 (stereo not given)	/	/	-6.3%[46 µM]	/	/
CCOC(=O)CSc1nn(C)c(=S)s1	-6.8%[38.3 µM]	?	-7.5%	-0.7%	?
CCn1c(O)c(N=NC2=NC(=O)CS2)c2ccccc21	17.3%[38.3 µM]	-20.5%	7.2%[0.0737 µM]	2.9%	11.2µM*
N[C@](CC1c2ccccc2Oc2ccccc21)(C(=O)O)[C@@H]1C[C@@H]1C(=O)O	11.8%	-15.4%	/	1.7%	1.4%
Cc1ccc(C)c(N2C(=O)CC(N3CCN(Cc4ccc5c(c4)OCO5)CC3)C2=O)c1 (stereo not given)	2.6%[38.3 µM]	-13.4%	1.6%	0.9%	?
O=C(Nc1cccc(F)c1)N1CC[C@@]2(CCCN(C(=O)c3csnn3)C2)C1	6.5%	-13.7%	/	-3.6%	-7.0%
